Measured values reported in the supplement of paper PMC4466140.

Molecular target: SpBzz1-D2
Experiment: SPOT peptide array binding signal intensity (averaged, normalized) (arbitrary units (background-subtracted, floor 0; scale differs between SH3 domains)); higher = stronger binding of the SH3 domain to the peptide
In short: (§1)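 Peptides were synthetic 15-mers on cellulose membranes, with every cysteine replaced by serine. They were incubated overnight at 4°C with GST-SH3 domains from four yeast species at 10 μg/ml in TBS-based blocking buffer. Binding signal, the replicate-averaged normalized and background-subtracted spot intensity, is in arbitrary units that differ between domains.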

Binder	SPOT peptide array binding signal intensity
DRIRMFIRFPKFLLE	5.5
VQQDSLPKLPFRSWG	1

Molecular target: SpCyk3
Experiment: as above
In short: as §1

Binder	SPOT peptide array binding signal intensity
DRIRMFIRFPKFLLE	16
VQQDSLPKLPFRSWG	15.5

Molecular target: SpHof1
Experiment: as above
In short: as §1

Binder	SPOT peptide array binding signal intensity
DRIRMFIRFPKFLLE	264
VQQDSLPKLPFRSWG	11.2

Molecular target: SpHof1-2
Experiment: as above
In short: as §1

Binder	SPOT peptide array binding signal intensity
DRIRMFIRFPKFLLE	35.8
VQQDSLPKLPFRSWG	258

Molecular target: SpHof1-3
Experiment: as above
In short: as §1

Binder	SPOT peptide array binding signal intensity
DRIRMFIRFPKFLLE	1130
VQQDSLPKLPFRSWG	865

Molecular target: SpHse1
Experiment: as above
In short: as §1

Binder	SPOT peptide array binding signal intensity
DRIRMFIRFPKFLLE	1300
VQQDSLPKLPFRSWG	77.5

Molecular target: SpLsb1
Experiment: as above
In short: as §1

Binder	SPOT peptide array binding signal intensity
DRIRMFIRFPKFLLE	1.25
VQQDSLPKLPFRSWG	3.5

Molecular target: SpLsb4
Experiment: as above
In short: as §1

Binder	SPOT peptide array binding signal intensity
DRIRMFIRFPKFLLE	139
VQQDSLPKLPFRSWG	6040

Molecular target: SpMyo1
Experiment: as above
In short: as §1

Binder	SPOT peptide array binding signal intensity
DRIRMFIRFPKFLLE	10.8
VQQDSLPKLPFRSWG	≤ 0

Molecular target: SpNbp2
Experiment: as above
In short: as §1

Binder	SPOT peptide array binding signal intensity
DRIRMFIRFPKFLLE	957
VQQDSLPKLPFRSWG	1

Molecular target: SpPex13
Experiment: as above
In short: as §1

Binder	SPOT peptide array binding signal intensity
DRIRMFIRFPKFLLE	38
VQQDSLPKLPFRSWG	5

Molecular target: SpRvs167
Experiment: as above
In short: as §1

Binder	SPOT peptide array binding signal intensity
DRIRMFIRFPKFLLE	40.3
VQQDSLPKLPFRSWG	2610

Molecular target: SpSla1-D1-D2
Experiment: as above
In short: as §1

Binder	SPOT peptide array binding signal intensity
DRIRMFIRFPKFLLE	≤ 0
VQQDSLPKLPFRSWG	3.5

Molecular target: SpSla1-D3
Experiment: as above
In short: as §1

Binder	SPOT peptide array binding signal intensity
DRIRMFIRFPKFLLE	49
VQQDSLPKLPFRSWG	≤ 0

Molecular target: AgAbp1
Experiment: as above
In short: as §1

Binder	SPOT peptide array binding signal intensity
VQQDSLPKLPFRSWG	9.5

Molecular target: AgBbc1
Experiment: as above
In short: as §1

Binder	SPOT peptide array binding signal intensity
VQQDSLPKLPFRSWG	38.2

Molecular target: AgBem1-D1
Experiment: as above
In short: as §1

Binder	SPOT peptide array binding signal intensity
VQQDSLPKLPFRSWG	3.5

Molecular target: AgBzz1-D1
Experiment: as above
In short: as §1

Binder	SPOT peptide array binding signal intensity
VQQDSLPKLPFRSWG	68.5

Molecular target: AgBzz1-D2
Experiment: as above
In short: as §1

Binder	SPOT peptide array binding signal intensity
VQQDSLPKLPFRSWG	5.5

Molecular target: AgCyk3
Experiment: as above
In short: as §1

Binder	SPOT peptide array binding signal intensity
VQQDSLPKLPFRSWG	29

Molecular target: AgFus1
Experiment: as above
In short: as §1

Binder	SPOT peptide array binding signal intensity
VQQDSLPKLPFRSWG	≤ 0

Molecular target: AgHof1
Experiment: as above
In short: as §1

Binder	SPOT peptide array binding signal intensity
VQQDSLPKLPFRSWG	368

Molecular target: AgHse1
Experiment: as above
In short: as §1

Binder	SPOT peptide array binding signal intensity
VQQDSLPKLPFRSWG	1

Molecular target: AgLsb1
Experiment: as above
In short: as §1

Binder	SPOT peptide array binding signal intensity
VQQDSLPKLPFRSWG	295

Molecular target: AgLsb4
Experiment: as above
In short: as §1

Binder	SPOT peptide array binding signal intensity
VQQDSLPKLPFRSWG	3220

Molecular target: AgMyo5
Experiment: as above
In short: as §1

Binder	SPOT peptide array binding signal intensity
VQQDSLPKLPFRSWG	≤ 0

Molecular target: AgNbp2
Experiment: as above
In short: as §1

Binder	SPOT peptide array binding signal intensity
VQQDSLPKLPFRSWG	≤ 0

Molecular target: AgRvs167
Experiment: as above
In short: as §1

Binder	SPOT peptide array binding signal intensity
VQQDSLPKLPFRSWG	83.3

Molecular target: AgSho1
Experiment: as above
In short: as §1

Binder	SPOT peptide array binding signal intensity
VQQDSLPKLPFRSWG	20

Molecular target: AgSla1-D1-D2
Experiment: as above
In short: as §1

Binder	SPOT peptide array binding signal intensity
VQQDSLPKLPFRSWG	≤ 0

Molecular target: AgSla1-D3
Experiment: as above
In short: as §1

Binder	SPOT peptide array binding signal intensity
VQQDSLPKLPFRSWG	≤ 0

Molecular target: CaAbp1-D1
Experiment: as above
In short: as §1

Binder	SPOT peptide array binding signal intensity
VQQDSLPKLPFRSWG	16

Molecular target: CaAbp1-D2
Experiment: as above
In short: as §1

Binder	SPOT peptide array binding signal intensity
VQQDSLPKLPFRSWG	13

Molecular target: CaBbc1
Experiment: as above
In short: as §1

Binder	SPOT peptide array binding signal intensity
VQQDSLPKLPFRSWG	220

Molecular target: CaBem1-D1
Experiment: as above
In short: as §1

Binder	SPOT peptide array binding signal intensity
VQQDSLPKLPFRSWG	≤ 0

Molecular target: CaBzz1-D1
Experiment: as above
In short: as §1

Binder	SPOT peptide array binding signal intensity
VQQDSLPKLPFRSWG	53

Molecular target: CaBzz1-D2
Experiment: as above
In short: as §1

Binder	SPOT peptide array binding signal intensity
VQQDSLPKLPFRSWG	27.5

Molecular target: CaCyk3
Experiment: as above
In short: as §1

Binder	SPOT peptide array binding signal intensity
VQQDSLPKLPFRSWG	8

Molecular target: CaFus1
Experiment: as above
In short: as §1

Binder	SPOT peptide array binding signal intensity
VQQDSLPKLPFRSWG	24

Molecular target: CaHof1
Experiment: as above
In short: as §1

Binder	SPOT peptide array binding signal intensity
VQQDSLPKLPFRSWG	4

Molecular target: CaHse1
Experiment: as above
In short: as §1

Binder	SPOT peptide array binding signal intensity
VQQDSLPKLPFRSWG	9.25

Molecular target: CaLsb1
Experiment: as above
In short: as §1

Binder	SPOT peptide array binding signal intensity
VQQDSLPKLPFRSWG	≤ 0

Molecular target: CaLsb4
Experiment: as above
In short: as §1

Binder	SPOT peptide array binding signal intensity
VQQDSLPKLPFRSWG	6890

Molecular target: CaMyo5
Experiment: as above
In short: as §1

Binder	SPOT peptide array binding signal intensity
VQQDSLPKLPFRSWG	0.5

Molecular target: CaNbp2
Experiment: as above
In short: as §1

Binder	SPOT peptide array binding signal intensity
VQQDSLPKLPFRSWG	14.5

Molecular target: CaRvs167
Experiment: as above
In short: as §1

Binder	SPOT peptide array binding signal intensity
VQQDSLPKLPFRSWG	1260

Molecular target: CaRvs167-3
Experiment: as above
In short: as §1

Binder	SPOT peptide array binding signal intensity
VQQDSLPKLPFRSWG	8.5

Molecular target: CaSho1
Experiment: as above
In short: as §1

Binder	SPOT peptide array binding signal intensity
VQQDSLPKLPFRSWG	27

Molecular target: CaSla1-D1-D2
Experiment: as above
In short: as §1

Binder	SPOT peptide array binding signal intensity
VQQDSLPKLPFRSWG	14

Molecular target: CaSla1-D3
Experiment: as above
In short: as §1

Binder	SPOT peptide array binding signal intensity
VQQDSLPKLPFRSWG	1.5

Molecular target: ScAbp1
Experiment: as above
In short: as §1

Binder	SPOT peptide array binding signal intensity
VQQDSLPKLPFRSWG	6.5

Molecular target: ScBbc1
Experiment: as above
In short: as §1

Binder	SPOT peptide array binding signal intensity
VQQDSLPKLPFRSWG	3.75

Molecular target: ScBem1-D1
Experiment: as above
In short: as §1

Binder	SPOT peptide array binding signal intensity
VQQDSLPKLPFRSWG	0.5

Molecular target: ScBzz1-D1
Experiment: as above
In short: as §1

Binder	SPOT peptide array binding signal intensity
VQQDSLPKLPFRSWG	≤ 0

Molecular target: ScBzz1-D2
Experiment: as above
In short: as §1

Binder	SPOT peptide array binding signal intensity
VQQDSLPKLPFRSWG	8

Molecular target: ScCyk3
Experiment: as above
In short: as §1

Binder	SPOT peptide array binding signal intensity
VQQDSLPKLPFRSWG	2

Molecular target: ScFus1
Experiment: as above
In short: as §1

Binder	SPOT peptide array binding signal intensity
VQQDSLPKLPFRSWG	≤ 0

Molecular target: ScHof1
Experiment: as above
In short: as §1

Binder	SPOT peptide array binding signal intensity
VQQDSLPKLPFRSWG	178

Molecular target: ScHse1
Experiment: as above
In short: as §1

Binder	SPOT peptide array binding signal intensity
VQQDSLPKLPFRSWG	25

Molecular target: ScLsb1
Experiment: as above
In short: as §1

Binder	SPOT peptide array binding signal intensity
VQQDSLPKLPFRSWG	85.5

Molecular target: ScLsb2
Experiment: as above
In short: as §1

Binder	SPOT peptide array binding signal intensity
VQQDSLPKLPFRSWG	38.5

Molecular target: ScLsb3
Experiment: as above
In short: as §1

Binder	SPOT peptide array binding signal intensity
VQQDSLPKLPFRSWG	5130

Molecular target: ScLsb4
Experiment: as above
In short: as §1

Binder	SPOT peptide array binding signal intensity
VQQDSLPKLPFRSWG	3050

Molecular target: ScMyo3
Experiment: as above
In short: as §1

Binder	SPOT peptide array binding signal intensity
VQQDSLPKLPFRSWG	≤ 0

Molecular target: ScMyo5
Experiment: as above
In short: as §1

Binder	SPOT peptide array binding signal intensity
VQQDSLPKLPFRSWG	≤ 0

Molecular target: ScNbp2
Experiment: as above
In short: as §1

Binder	SPOT peptide array binding signal intensity
VQQDSLPKLPFRSWG	≤ 0

Molecular target: ScPex13
Experiment: as above
In short: as §1

Binder	SPOT peptide array binding signal intensity
VQQDSLPKLPFRSWG	2500

Molecular target: ScRvs167
Experiment: as above
In short: as §1

Binder	SPOT peptide array binding signal intensity
VQQDSLPKLPFRSWG	2720

Molecular target: ScSho1
Experiment: as above
In short: as §1

Binder	SPOT peptide array binding signal intensity
VQQDSLPKLPFRSWG	300

Molecular target: ScSla1-D1-D2
Experiment: as above
In short: as §1

Binder	SPOT peptide array binding signal intensity
VQQDSLPKLPFRSWG	3.5

Molecular target: ScSla1-D3
Experiment: as above
In short: as §1

Binder	SPOT peptide array binding signal intensity
VQQDSLPKLPFRSWG	≤ 0

Molecular target: SpAbp1-D1
Experiment: as above
In short: as §1

Binder	SPOT peptide array binding signal intensity
VQQDSLPKLPFRSWG	25

Molecular target: SpBbc1
Experiment: as above
In short: as §1

Binder	SPOT peptide array binding signal intensity
VQQDSLPKLPFRSWG	5.25

Molecular target: SpBzz1-D1
Experiment: as above
In short: as §1

Binder	SPOT peptide array binding signal intensity
VQQDSLPKLPFRSWG	275
